The nature of the experiment: Nuclear factor erythroid 2-related factor 2/antioxidant responsive element (Nrf2/ARE) small molecule agonists: luciferase reporter gene qHTS assay in human keratinocytes (AID 1919969). Further: nearly all actives have a fitted effect of over 35% in size. The conditions noted are these: KeratinoSens HaCaT ARE-luciferase, luminescence, 24 h; series mostly up to 92.4 µM.

Results filed as inconclusive are left out. A call without a number means that no potency is given here. Values without a mark were called inactive. The source made the active and inactive calls. The call rests on the fitted dose curve.
Potency means the concentration at half of the fitted maximal effect.

On to `O=C(Cl)c1ccc(Cl)cc1Cl`, for which the Potency entry was “inactive”. Same read-out and setting: the same measure for `CC(=O)OC(C)C[N+](C)(C)C` (stereo unspecified): “inactive”.

Regarding `O=C1c2c(O)ccc([N+](=O)[O-])c2C(=O)c2c([N+](=O)[O-])ccc(O)c21`, the Potency was 6060 nM (active). In the case of `OC(C#CCN1CCCC1)(c1ccccc1)c1ccccc1`, the Potency result was “inactive”. For the molecule `CCCCOCCOC(=O)COc1nc(Cl)c(Cl)cc1Cl`, the Potency result was “inactive”. On to `C[C@H](CCC(=O)O)[C@H]1CC[C@H]2[C@@H]3CC[C@@H]4C[C@H](O)CC[C@]4(C)[C@H]3CC[C@]12C`, for which the Potency entry is “inactive”.

Take `CNCc1cc(F)ccc1Oc1ccc(Cl)c(Cl)c1`: the Potency result is “inactive”. The same measure, in the same setting: the same measure for `CCCCC(CC)COS(=O)(=O)O` (stereo unspecified): “inactive”.

For `Cc1cccc2c1cc1ccc3cccc4ccc2c1c34`, the Potency entry is “inactive”. The same measure, in the same setting: the same measure for `CSCC[C@H](NC(=O)[C@H](Cc1c[nH]c2ccccc12)NC(=O)CCNC(=O)OC(C)(C)C)C(=O)N[C@@H](CC(=O)O)C(=O)N[C@@H](Cc1ccccc1)C(N)=O`: “inactive”.

As to `Cc1cc(=O)c2c(O)c3c(O)cc(=O)c4c3c3c(cc(O)c1c23)C(C)(C)C=4O`, the activity, positive = activation was 7.38% [at 19 µM]. On to `Cc1nnc(SCC2=C(C(=O)O)N3C(=O)[C@@H](NC(=O)Cn4cnnn4)[C@H]3SC2)s1`, for which the Potency entry is “inactive”. Still for that read-out and setting: the same measure for `CC/C(=C(\c1ccc(O)cc1)c1ccc(OCCN(C)C)cc1)c1ccccc1`: “inactive”.

`Cc1cccc(C)c1NC(=O)C(C)N` (stereo unspecified): the Potency entry is “inactive”. Same read-out and setting: with `CCCCCCCCOC(=O)c1cc(O)c(O)c(O)c1` the entry was “inactive”. On to `COC=O`, for which the activity, positive = activation is -9.06% [at 8.39 µM]. `CC(COc1ccccc1)NN` (stereo unspecified): the Potency entry is “inactive”.

`Cc1ccc(NC=O)c(C)c1`: the Potency entry was “inactive”. Still for that read-out and setting: the same measure for `O=C(O)/C=C/c1ccc(O)c(O)c1`: “inactive”. With `C=C(C)[C@@H]1CC=C(C)C(=O)C1`, the Potency entry was “inactive”.

Take `Brc1cc(Br)c(Oc2cc(Br)c(Br)cc2Br)cc1Br`: the Potency result is “inactive”. Same read-out and setting: the same measure for `CCCCCCCCCCCCOCCOCCOCCOCCOCCOCCOCCOCCOCCO`: “inactive”; for `C/C=C1\C(=O)C[C@H]2[C@@H]3CCC4=CC(=O)CC[C@]4(C)[C@H]3CC[C@]12C`: 2130 nM (active). With `COc1cc(C(C)C)c2c(c1)S(=O)(=O)N(COc1cc(=O)n3cccc(OCCN4CCCCC4)c3n1)C2=O`, the Potency was 2910 nM (active).

Regarding `CC/C(=C(/c1ccc(O)cc1)c1ccc(OCCN(C)C)cc1)c1ccccc1`, the Potency entry is “inactive”. As to `C[C@@H](NCCCc1cccc(C(F)(F)F)c1)c1cccc2ccccc12`, the Potency result was “inactive”. On the same count and under the same terms, the same measure for `Cc1cc(C)c(N)cc1C`: “inactive”; for `Cc1ccccc1OCC(=O)O`: “inactive”; for `Cc1ccccc1N=C(N)Nc1ccccc1C`: “inactive”. As to `CN(C)C(=O)NC1(c2ccccc2)CCN(CC[C@@]2(c3ccc(F)c(F)c3)CN(C(=O)c3ccccc3)CCO2)CC1`, the Potency result was “inactive”. Same read-out and setting: with `N=C1N=C(N)c2cc3ccccc3cc21` the figure was 21700 nM (active); with `CN1CCC[C@@H]1c1cccnc1`, “inactive”. For `C[C@@H](Oc1ccc(CNC(=O)c2cccnc2Oc2ccc3c(c2)OCO3)c(F)c1)C(=O)O`, the Potency result was “inactive”. Turning to `C[C@@H]1C[C@H]2[C@@H]3C[C@H](F)C4=CC(=O)C(Cl)=C[C@]4(C)[C@@]3(F)[C@@H](O)C[C@]2(C)[C@@]1(O)C(=O)CO`, the Potency entry was “inactive”. Consider `CCCCCCCCCCCCCCCCN`, for which the Potency result is “inactive”. As for `CC(C)CCCC(C)CC=O` (stereo unspecified), the Potency result is “inactive”. Take `CC1=C(CC(=O)O)c2cc(F)ccc2/C1=C\c1ccc(S(C)(=O)=O)cc1`: the Potency entry was “inactive”.

Regarding `C=C(C)C(=O)OCCCCCCCCCCCCCCCCCC`, the activity, positive = activation was -9.09% [at 19 µM]. Regarding `[Cl][Bi]([Cl])([c]1ccccc1)([c]1ccccc1)[c]1ccccc1`, the Potency was 1530 nM (active). Same read-out and setting: the same measure for `CCOC(=O)c1ccccc1OC`: “inactive”; for `CNCC(O)c1ccc(O)c(O)c1` (stereo unspecified): “inactive”.

(Values after PubChem BioAssay (Tox21).)
